Results as given in PubChem BioAssay (NCI).
Compounds without any hit were thinned out: in the full panel of roughly 83,000, 20% have a hit.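 Assay: single dose, 48 h. Readout: percent growth (0 = no net growth; negative = cell death). Active: <10.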 Active and inactive are the calls of the source.

system: A498 renal; assay: NCI-60 one-dose screen, 48 h (100 = growth as untreated, 0 = no growth, -100 = all killed); settings: 10 µM

Row | SMILES | growth
1 | C=CCc1cc(C(C)=O)cc(OC)c1O | 100% (inactive)
2 | O=C1NC(=O)C2C(=O)NC(=O)C1C21CCc2ccccc21 (stereo unspecified) | 137% (inactive)
3 | O=[N+]([O-])c1cccc(N=Nc2ccc(O)cc2O)c1 | 66.9% (inactive)
4 | NC(=S)N/N=C/c1ccc(N)cc1 | 91.2% (inactive)
5 | COc1ccc(-c2cc(-c3cc(-c4ccc(OC)cc4)nc(N)n3)nc(N)n2)cc1 | 94.1% (inactive)
6 | CC(=O)NC(N)=S | 112% (inactive)
7 | Cc1ccccc1N=C(c1ccccc1)C1C(=O)c2ccccc2C1=O | -13.7% (active)
8 | COc1ccc(C2OC(N)=C(O)C2=O)cc1OC (stereo unspecified) | 109% (inactive)
9 | c1c(-c2cc(C3CC3)[nH]n2)n[nH]c1C1CC1 | 97.6% (inactive)
10 | O=C(Cc1nc2ccc([N+](=O)[O-])cc2nc1CC(=O)c1ccccc1)c1ccccc1 | 132% (inactive)
11 | COc1ccc(C2(O)CCCCC2)cc1 | 86.9% (inactive)
12 | C=CCNc1ccccc1 | 119% (inactive)
13 | Cc1cc(NC(=O)CSCC(=O)O)no1 | 120% (inactive)
14 | CCc1nc(N)nc(N)c1-c1ccc(Cl)cc1 | 87.7% (inactive)
15 | CC(=O)Nc1ccc(NC(C)=O)c2c1C(=O)c1ccccc1C2=O | 91.1% (inactive)
16 | CC(=O)Cc1cc(-c2cc(CC(C)=O)[nH]n2)n[nH]1 | 99.3% (inactive)

system: CCRF-CEM leukemia; assay: as above; settings: 10 µM

Row | SMILES | growth
17 | Nc1ncnc2[nH]ncc12 | 13.1% (inactive)
18 | COC(=O)c1[nH]c(=O)c(C#N)c(C(=O)OC)c1C(=O)c1ccccc1 | 105% (inactive)
19 | CCS(=O)(=O)CCCl | 63.6% (inactive)
20 | N#Cc1ccc(NC(=O)Nc2cccc(C#N)c2)cc1 | 72.4% (inactive)
21 | CN(C)CCN(C)CC(C)(C)C(=O)/C=C/c1ccc(Cl)cc1 | -9.31% (active)
22 | CS(=O)CC1=NC(=N)N=C1CS(C)=O (stereo unspecified) | 108% (inactive)
23 | Cc1cc2nc(CC(=O)c3cccc([N+](=O)[O-])c3)c(=O)[nH]c2cc1C | 76.3% (inactive)
24 | CCOC(=O)c1cc(/C=C/c2cccc(Cl)c2)on1 | 67% (inactive)
25 | Cc1ccc(/C=C2\SC(=S)N(c3ccc(F)cc3)C2=O)o1 | 89.2% (inactive)
26 | OC(c1ccccn1)C(O)c1ccccn1 (stereo unspecified) | 104% (inactive)
27 | CC1(O)OC(COc2ccc(Cl)cc2)COC1O (stereo unspecified) | 98.7% (inactive)
28 | O=C1Cc2ccccc2C(=O)O1 | 85.8% (inactive)
29 | CCC(C)(C)C1CCC(O)CC1 (stereo unspecified) | 93.5% (inactive)
30 | CCCNC(=O)c1ccc(S(N)(=O)=O)cc1 | 81.6% (inactive)
31 | COC(=O)C(C)Oc1ccc(OC#N)cc1 (stereo unspecified) | 102% (inactive)
32 | CCCC(=O)c1cc(C)ccc1OC | 96.5% (inactive)
33 | COC(=O)c1cc(-c2ccc(Cl)c(Cl)c2)[nH]c(=O)c1C#N | 104% (inactive)
34 | OCCN(CCO)C(=S)S | 104% (inactive)
35 | CCCC1(c2ccccc2)NC(=O)NC1=O (stereo unspecified) | 99.7% (inactive)

Row | SMILES | growth
36 | Oc1ccccc1O | 27.1% (inactive)
37 | CNC(=S)NC(C)(C)C | 88.6% (inactive)
38 | OCC1OC(OC2C(O)C(CO)OC2(CO)OC2OC(CO)C(O)C(O)C2O)C(O)C(O)C1O (stereo unspecified) | 88.6% (inactive)
39 | C=CCc1cc(C(C)=O)cc(OC)c1O | 106% (inactive)
40 | O=C1NC(=O)C2C(=O)NC(=O)C1C21CCc2ccccc21 (stereo unspecified) | 78.6% (inactive)
41 | NC(=S)N/N=C/c1ccc(N)cc1 | 87.2% (inactive)
42 | COc1ccc(-c2cc(-c3cc(-c4ccc(OC)cc4)nc(N)n3)nc(N)n2)cc1 | 76.7% (inactive)
43 | CC(=O)NC(N)=S | 86.7% (inactive)
44 | Cc1ccccc1N=C(c1ccccc1)C1C(=O)c2ccccc2C1=O | 65.1% (inactive)
45 | COc1ccc(C2OC(N)=C(O)C2=O)cc1OC (stereo unspecified) | 98.2% (inactive)
46 | CC(=O)OCC1=CC2OC(=O)C3=COC(OC4OC(CO)C(O)C(O)C4O)C1C32 (stereo unspecified) | 104% (inactive)
47 | c1c(-c2cc(C3CC3)[nH]n2)n[nH]c1C1CC1 | 67% (inactive)
48 | O=C(Cc1nc2ccc([N+](=O)[O-])cc2nc1CC(=O)c1ccccc1)c1ccccc1 | 40.5% (inactive)
49 | COc1ccc(C2(O)CCCCC2)cc1 | 96.1% (inactive)
50 | C=CCNc1ccccc1 | 93.6% (inactive)
51 | Cc1cc(NC(=O)CSCC(=O)O)no1 | 107% (inactive)
52 | CCc1nc(N)nc(N)c1-c1ccc(Cl)cc1 | 68.4% (inactive)
53 | CC(=O)Cc1cc(-c2cc(CC(C)=O)[nH]n2)n[nH]1 | 101% (inactive)

system: MOLT-4 leukemia; assay: as above; settings: 10 µM

Row | SMILES | growth
54 | Nc1ncnc2[nH]ncc12 | 25.9% (inactive)
55 | COC(=O)c1[nH]c(=O)c(C#N)c(C(=O)OC)c1C(=O)c1ccccc1 | 104% (inactive)
56 | CCS(=O)(=O)CCCl | 89.5% (inactive)
57 | N#Cc1ccc(NC(=O)Nc2cccc(C#N)c2)cc1 | 78.7% (inactive)
58 | CN(C)CCN(C)CC(C)(C)C(=O)/C=C/c1ccc(Cl)cc1 | -14.7% (active)
59 | CS(=O)CC1=NC(=N)N=C1CS(C)=O (stereo unspecified) | 107% (inactive)
60 | Cc1cc2nc(CC(=O)c3cccc([N+](=O)[O-])c3)c(=O)[nH]c2cc1C | 83.4% (inactive)
61 | CCOC(=O)c1cc(/C=C/c2cccc(Cl)c2)on1 | 99.9% (inactive)
62 | Cc1ccc(/C=C2\SC(=S)N(c3ccc(F)cc3)C2=O)o1 | 79.1% (inactive)
63 | OC(c1ccccn1)C(O)c1ccccn1 (stereo unspecified) | 95.1% (inactive)
64 | CC1(O)OC(COc2ccc(Cl)cc2)COC1O (stereo unspecified) | 60.9% (inactive)
65 | O=C1Cc2ccccc2C(=O)O1 | 85.4% (inactive)
66 | CCC(C)(C)C1CCC(O)CC1 (stereo unspecified) | 106% (inactive)
67 | CCCNC(=O)c1ccc(S(N)(=O)=O)cc1 | 109% (inactive)
68 | COC(=O)C(C)Oc1ccc(OC#N)cc1 (stereo unspecified) | 73.7% (inactive)
69 | COC(=O)c1cc(-c2ccc(Cl)c(Cl)c2)[nH]c(=O)c1C#N | 107% (inactive)
70 | OCCN(CCO)C(=S)S | 121% (inactive)
71 | CCCC1(c2ccccc2)NC(=O)NC1=O (stereo unspecified) | 123% (inactive)
72 | Oc1ccccc1O | 74.4% (inactive)

Row | SMILES | growth
73 | CNC(=S)NC(C)(C)C | 106% (inactive)
74 | OCC1OC(OC2C(O)C(CO)OC2(CO)OC2OC(CO)C(O)C(O)C2O)C(O)C(O)C1O (stereo unspecified) | 126% (inactive)
75 | C=CCc1cc(C(C)=O)cc(OC)c1O | 98% (inactive)
76 | O=C1NC(=O)C2C(=O)NC(=O)C1C21CCc2ccccc21 (stereo unspecified) | 111% (inactive)
77 | O=[N+]([O-])c1cccc(N=Nc2ccc(O)cc2O)c1 | 50.2% (inactive)
78 | NC(=S)N/N=C/c1ccc(N)cc1 | 77.7% (inactive)
79 | COc1ccc(-c2cc(-c3cc(-c4ccc(OC)cc4)nc(N)n3)nc(N)n2)cc1 | 112% (inactive)
80 | CC(=O)NC(N)=S | 77.4% (inactive)
81 | Cc1ccccc1N=C(c1ccccc1)C1C(=O)c2ccccc2C1=O | 56.4% (inactive)
82 | COc1ccc(C2OC(N)=C(O)C2=O)cc1OC (stereo unspecified) | 109% (inactive)
83 | CC(=O)OCC1=CC2OC(=O)C3=COC(OC4OC(CO)C(O)C(O)C4O)C1C32 (stereo unspecified) | 141% (inactive)
84 | c1c(-c2cc(C3CC3)[nH]n2)n[nH]c1C1CC1 | 95.2% (inactive)
85 | O=C(Cc1nc2ccc([N+](=O)[O-])cc2nc1CC(=O)c1ccccc1)c1ccccc1 | 54.2% (inactive)
86 | COc1ccc(C2(O)CCCCC2)cc1 | 97.5% (inactive)
87 | C=CCNc1ccccc1 | 95.4% (inactive)
88 | Cc1cc(NC(=O)CSCC(=O)O)no1 | 103% (inactive)
89 | CCc1nc(N)nc(N)c1-c1ccc(Cl)cc1 | 56.4% (inactive)
90 | CC(=O)Nc1ccc(NC(C)=O)c2c1C(=O)c1ccccc1C2=O | 105% (inactive)
91 | CC(=O)Cc1cc(-c2cc(CC(C)=O)[nH]n2)n[nH]1 | 114% (inactive)
